Test [1] can be described thus: binders of probe aFSTL3 on microarray, primary screen, stem cell growth factor project, biochemical, small-molecule microarray, fluorescence 635/667 (AID 1064).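 Further: measures binding of the biotinylated anti-FSTL3 antibody to printed compounds.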 Particulars: higher = more signal.
A short description of test [2]: binders from COS7 lysate, DM2A8 probe, primary screen, torsin A project, cell lysate, small-molecule microarray, fluorescence 635/667 (AID 1065). To be noted: higher = more signal, COS7 lysate expressing mutant human TOR1A.
Test [3] can be described thus: binders of probe aFGF2 on microarray, primary screen, stem cell growth factor project, biochemical, small-molecule microarray, fluorescence 635/667 (AID 1067).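 Further: measures binding of biotinylated aFGF2 protein to printed compounds on slides; z-score merges feature fluorescence and signal-to-noise across triplicate slides.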 Particulars: higher = more signal.
Test [4] is described as follows: binders of probe aFGF10 on microarray, primary screen, stem cell growth factor project, biochemical, small-molecule microarray, fluorescence 635/667 (AID 1071).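 Further: score merges 667 nm spot intensity and signal to noise from triplicate slides.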 To be noted: higher = more signal.
Test [5] deals with Neurogenic locus notch homolog protein 2 (Homo sapiens) (UniProt Q04721). The experiment in a line: Notch2 binders on small-molecule microarrays, primary screen, biochemical, small-molecule microarray, 635 nm fluorescence, stem cell growth factors (AID 1073). Particulars: Notch2 binding, higher = more signal.
The target of test [6] is Pro-neuregulin-1, membrane-bound isoform (Homo sapiens) (UniProt Q02297). The experiment in a line: NRG1 binders on small-molecule microarrays, primary screen, psychiatric disease protein project, biochemical, small-molecule microarray, fluorescence 635/667 (AID 1075).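 Further: score combines 667 nm spot fluorescence with signal to noise.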 Particulars: NRG1 binding, 635 nm fluorescence, higher = more signal.
Sequence of Pro-neuregulin-1, membrane-bound isoform (Homo sapiens) (Q02297 whole entry, looked up, the tested form may be a part, canonical isoform): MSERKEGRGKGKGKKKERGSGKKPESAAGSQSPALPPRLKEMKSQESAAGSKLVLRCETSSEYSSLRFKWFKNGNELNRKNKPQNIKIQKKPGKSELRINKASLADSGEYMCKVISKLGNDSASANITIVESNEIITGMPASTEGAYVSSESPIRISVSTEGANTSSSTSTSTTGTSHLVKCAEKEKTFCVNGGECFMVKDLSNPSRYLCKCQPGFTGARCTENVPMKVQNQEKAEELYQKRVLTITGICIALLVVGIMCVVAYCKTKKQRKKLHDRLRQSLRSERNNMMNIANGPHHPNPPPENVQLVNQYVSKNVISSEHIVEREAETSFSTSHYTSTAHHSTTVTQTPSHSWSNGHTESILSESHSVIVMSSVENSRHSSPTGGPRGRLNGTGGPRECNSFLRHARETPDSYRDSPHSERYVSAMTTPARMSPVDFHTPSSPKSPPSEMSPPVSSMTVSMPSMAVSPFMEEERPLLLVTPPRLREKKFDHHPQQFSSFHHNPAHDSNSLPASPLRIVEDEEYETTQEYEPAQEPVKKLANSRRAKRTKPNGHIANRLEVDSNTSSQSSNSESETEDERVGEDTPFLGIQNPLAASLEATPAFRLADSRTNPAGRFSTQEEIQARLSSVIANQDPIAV
The test system of test [7] is Neuregulin-1 EGF-like domain. The experiment in a line: binders of neuregulin-1 EGF-like domain, primary screen, biochemical, small-molecule microarray, 635 nm fluorescence (AID 1081).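 Further: binding of the protein to compounds printed on small-molecule microarray slides.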 Particulars: small-molecule microarray binding, higher = more signal.
The nature of test [8]: FRG1 promoter luciferase signal modulators, primary screen, FRG1 inhibition for FSHD, cell-based, C2C12 myotubes, firefly/Renilla luciferase, luminescence (AID 1084). Particulars: higher = more signal, called active from +8 up or from −8 down.
Test [9] can be described thus: binders of probe aFST on microarray, primary screen, stem cell growth factor project, biochemical, small-molecule microarray, fluorescence 635/667 (AID 1086).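 Further: score merges 667 nm fluorescence with signal-to-noise of each printed compound spot.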 Particulars: higher = more signal.
The nature of test [10]: binders of probe aHhip on microarray, primary screen, stem cell growth factor project, biochemical, small-molecule microarray, fluorescence 635/667 (AID 1087).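 Further: score merges spot fluorescence at 667nm with spot signal to noise ratio.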 Particulars: higher = more signal.
For test [11], the system named is PRMT1 (protein arginine N-methyltransferase 1). Put plainly: PRMT1 binders on small-molecule microarrays, primary screen, biochemical, small-molecule microarray, 635 nm fluorescence (AID 1088).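 Further: binding of Prmt1 protein to compounds spotted on small-molecule microarray slides.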 Particulars: small-molecule microarray binding, higher = more signal.
A short description of test [12]: yeast growth modulation, basal conditions, primary screen, YJM789 clinical isolate, OD600, 24 h (AID 1089).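 Further: growth of clinical yeast isolate S. cerevisiae YJM 789 seeded 1000 cells per well; test concentration not given here.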 To be noted: S. cerevisiae YJM789 growth, higher = more signal, called active from +8 up or from −8 down.
A short description of test [13]: fission yeast growth modulation, primary screen, strain 972, OD600, 24 h, no modulator (AID 1090).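 Further: basal condition with compound alone and no growth modifier present; test concentration not given here.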 Particulars: S. pombe 972 growth, higher = more signal, called active from +8 up or from −8 down.
Test [14] is described as follows: S. cerevisiae growth modulation with rapamycin, primary screen, strain BY4716, OD600, 96 h (AID 1091). Further: test concentration not given here. To be noted: higher = more signal, called active from +8 up or from −8 down.
In test [15] the target is Torsin-1A-interacting protein 2 (Homo sapiens) (UniProt Q8NFQ8). The experiment in a line: LULL1 binders on small-molecule microarray, primary screen, cell lysate, human LULL1 lysate, 635/667 nm fluorescence (AID 1092).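 Further: probe is lysate of COS7 cells overexpressing human LULL1; score merges per-feature 667 nm fluorescence with signal-to-noise.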 Particulars: hLULL1 lysate binding, 635 nm fluorescence, higher = more signal.
Sequence of Torsin-1A-interacting protein 2 (Homo sapiens) (Q8NFQ8 whole entry, looked up): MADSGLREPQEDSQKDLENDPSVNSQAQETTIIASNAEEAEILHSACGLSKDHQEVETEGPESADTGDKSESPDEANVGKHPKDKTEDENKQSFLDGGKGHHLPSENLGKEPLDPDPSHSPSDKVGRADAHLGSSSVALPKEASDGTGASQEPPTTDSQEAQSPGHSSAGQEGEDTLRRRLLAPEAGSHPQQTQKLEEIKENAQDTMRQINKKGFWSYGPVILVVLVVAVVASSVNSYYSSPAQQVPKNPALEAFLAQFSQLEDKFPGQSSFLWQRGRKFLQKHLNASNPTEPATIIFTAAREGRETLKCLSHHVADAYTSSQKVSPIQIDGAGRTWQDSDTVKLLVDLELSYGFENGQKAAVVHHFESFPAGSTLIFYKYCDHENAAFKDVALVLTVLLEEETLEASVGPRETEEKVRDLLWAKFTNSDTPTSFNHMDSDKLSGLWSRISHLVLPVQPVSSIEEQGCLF
Test [16] is described as follows: E. coli growth modulation, two-sided OD650, primary screen, E. coli filamentation project, strain DRC41, 24 h (AID 1093).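 Further: MC1000 strain lacking acrAB efflux and sulA so SOS filamentation is blocked; test concentration not given here.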 To be noted: OD650, 24 h, higher = more signal, called active from +8 up or from −8 down.
A short description of test [17]: small-molecule microarray binders of probe aLefty2, primary screen, biochemical, biotinylated probe, 635/667 nm fluorescence (AID 1094).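 Further: score merges spot fluorescence near 667 nm with spot signal-to-noise ratio.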 To be noted: higher = more signal.
In test [18] the test system is Noggin (protein binding on small-molecule microarray). The experiment in a line: Noggin binders on small-molecule microarray, primary screen, biochemical, 635/667 nm fluorescence (AID 1095).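 Further: score merges 667 nm feature fluorescence with signal to noise over triplicate slides.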 Particulars: 635 nm fluorescence, higher = more signal.
Test [19] deals with Neurogenic locus notch homolog protein 3 (Homo sapiens) (UniProt Q9UM47). Put plainly: NOTCH3 binders on small-molecule microarray, primary screen, biochemical, 635/667 nm fluorescence (AID 1096). Particulars: NOTCH3 binding, 635 nm fluorescence, higher = more signal.
Sequence of Neurogenic locus notch homolog protein 3 (Homo sapiens) (Q9UM47 whole entry, looked up): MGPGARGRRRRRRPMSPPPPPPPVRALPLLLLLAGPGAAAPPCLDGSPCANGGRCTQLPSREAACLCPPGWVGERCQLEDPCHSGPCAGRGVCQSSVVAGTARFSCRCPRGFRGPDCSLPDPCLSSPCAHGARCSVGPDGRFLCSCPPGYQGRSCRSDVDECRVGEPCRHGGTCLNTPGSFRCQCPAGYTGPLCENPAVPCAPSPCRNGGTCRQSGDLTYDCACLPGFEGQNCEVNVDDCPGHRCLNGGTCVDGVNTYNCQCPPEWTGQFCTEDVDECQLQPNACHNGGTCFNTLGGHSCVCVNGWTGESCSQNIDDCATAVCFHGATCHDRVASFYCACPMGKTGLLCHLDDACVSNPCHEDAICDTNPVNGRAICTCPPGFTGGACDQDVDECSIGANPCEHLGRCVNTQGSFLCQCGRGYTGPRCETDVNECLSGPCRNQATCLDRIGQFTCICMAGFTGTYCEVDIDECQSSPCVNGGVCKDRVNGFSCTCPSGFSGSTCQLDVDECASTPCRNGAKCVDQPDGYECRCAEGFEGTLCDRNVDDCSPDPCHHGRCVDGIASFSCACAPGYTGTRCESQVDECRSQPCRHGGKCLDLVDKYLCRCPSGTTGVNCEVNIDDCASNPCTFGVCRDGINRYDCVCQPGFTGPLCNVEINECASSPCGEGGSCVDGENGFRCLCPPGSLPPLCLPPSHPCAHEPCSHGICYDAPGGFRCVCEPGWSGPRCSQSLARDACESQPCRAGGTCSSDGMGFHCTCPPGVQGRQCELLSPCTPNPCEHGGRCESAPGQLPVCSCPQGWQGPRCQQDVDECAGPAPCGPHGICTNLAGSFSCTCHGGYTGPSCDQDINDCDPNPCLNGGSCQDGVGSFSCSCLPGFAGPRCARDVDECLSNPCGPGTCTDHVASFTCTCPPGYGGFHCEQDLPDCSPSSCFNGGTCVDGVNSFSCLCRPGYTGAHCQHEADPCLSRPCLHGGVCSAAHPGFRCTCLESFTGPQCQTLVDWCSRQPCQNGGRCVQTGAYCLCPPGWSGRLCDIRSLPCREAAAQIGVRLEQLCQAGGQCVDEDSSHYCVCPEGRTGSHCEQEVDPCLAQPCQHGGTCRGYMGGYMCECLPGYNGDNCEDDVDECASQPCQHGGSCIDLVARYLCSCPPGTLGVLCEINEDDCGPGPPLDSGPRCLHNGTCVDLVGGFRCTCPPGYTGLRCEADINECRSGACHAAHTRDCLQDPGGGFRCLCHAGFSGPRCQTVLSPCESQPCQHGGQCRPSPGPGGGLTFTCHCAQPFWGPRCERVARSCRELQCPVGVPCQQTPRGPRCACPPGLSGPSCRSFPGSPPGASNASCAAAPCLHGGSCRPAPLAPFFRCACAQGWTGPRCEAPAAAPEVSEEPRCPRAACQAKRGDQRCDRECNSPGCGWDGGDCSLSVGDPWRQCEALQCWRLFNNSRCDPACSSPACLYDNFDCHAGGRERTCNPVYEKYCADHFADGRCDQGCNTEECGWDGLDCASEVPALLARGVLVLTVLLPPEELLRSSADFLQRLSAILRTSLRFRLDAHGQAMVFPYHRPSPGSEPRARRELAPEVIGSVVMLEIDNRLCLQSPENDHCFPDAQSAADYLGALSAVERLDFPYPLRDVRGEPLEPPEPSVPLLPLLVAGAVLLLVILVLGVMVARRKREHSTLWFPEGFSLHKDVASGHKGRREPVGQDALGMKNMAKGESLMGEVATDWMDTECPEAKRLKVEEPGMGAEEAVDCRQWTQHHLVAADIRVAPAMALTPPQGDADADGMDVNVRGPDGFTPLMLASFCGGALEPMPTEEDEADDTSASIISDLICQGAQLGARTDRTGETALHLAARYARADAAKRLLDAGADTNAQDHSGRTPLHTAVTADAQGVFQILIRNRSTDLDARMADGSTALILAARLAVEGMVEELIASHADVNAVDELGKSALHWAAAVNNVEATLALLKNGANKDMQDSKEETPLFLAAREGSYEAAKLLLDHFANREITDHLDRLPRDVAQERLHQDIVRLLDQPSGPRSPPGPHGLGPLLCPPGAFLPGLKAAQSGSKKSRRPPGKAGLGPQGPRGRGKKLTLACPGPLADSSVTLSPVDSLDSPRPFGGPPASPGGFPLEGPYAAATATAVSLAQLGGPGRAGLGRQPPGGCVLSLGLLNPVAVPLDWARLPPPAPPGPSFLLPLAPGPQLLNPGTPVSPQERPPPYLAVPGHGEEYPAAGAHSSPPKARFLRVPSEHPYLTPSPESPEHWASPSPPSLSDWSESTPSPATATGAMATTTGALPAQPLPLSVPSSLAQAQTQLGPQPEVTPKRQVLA
Test [20] can be described thus: small-molecule microarray binders of probe aEGFR, primary screen, biochemical, biotinylated probe, 635/667 nm fluorescence (AID 1097).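 Further: probe is a biotinylated anti-EGFR antibody binding compounds printed on slides; score combines fluorescence near 667 nm and signal to noise of each spot.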 Particulars: higher = more signal.

Molecules are shown by their SMILES. Calls of active or inactive are those of the source.

In the case of `CCOC(=O)[C@H](CC(C)C)NC(=O)CCC1CC(OC(=O)NCc2ccc3c(c2)OCO3)CC2(CCCC(COC(=O)NCCOC)O2)O1` (stereo not given in full), the composite z-score in test [1] is -0.412; in test [2], -0.224; in [3], -0.0785; in test [4], 0.197; in [5], 0.805; in test [6] it was -0.0383. In addition, the composite z-score was 1.07 in test [7]; 0.0301 in [9]; 0.0826 in [10]; 0.634 in test [11]; 1.71 in [15]; -0.205 in test [17]. Besides, the composite z-score in [18] turned out to be 0.474; in test [19], 0.793; in test [20], 0.0953. Moreover, the z-score in test [8] was 0.619 (inactive); in test [12], 0.0162 (inactive); in [13], 0.48 (inactive); in [14], -0.958 (inactive); in test [16], -0.172 (inactive).

With `CCN1C(=O)[C@H]2[C@H]3[C@H](O)[C@H](O)CC(=NOC[C@@H](O)[C@H]4O[C@@H]5OC(C)(C)O[C@@H]5[C@H]4O)[C@@H]3CC[C@H]2C1=O`, the composite z-score is -0.635 in test [1]; -0.112 in test [2]; -0.173 in test [3]; 0.242 in test [4]; 0.352 in test [5]; 0.12 in test [6]. Besides, the composite z-score in test [7] was -0.0114; in test [9], 0.156; in test [10], -0.291; in test [11], -0.556; in [15], -0.0973; in [17] it was -0.159. Also, the composite z-score in [18] is 0.0713; in test [19], -0.124; in [20], -0.0685. In addition, the z-score in test [8] is -0.116 (inactive); in [12], 0.141 (inactive); in test [13], 0.234 (inactive); in [14], 0.33 (inactive); in test [16], 0.454 (inactive).

With `CCOC(=O)[C@H](Cc1ccccc1)NC(=O)CCC1CC(OC(=O)NCc2cccc3ccccc23)CC2(CCCC(COC(=O)NCCc3ccc(Cl)cc3)O2)O1` (stereo not given in full), the composite z-score in [1] is -0.487; in [2], 0.0381; in test [3] it was -0.205; in test [4] it was 0.13; in [5], 0.597; in test [6] it was 0.108. The composite z-score in test [7] was 0.966; in test [9], -0.0328; in test [10], -0.0645; in test [11] it was 1.15; in [15], 1.3; in test [17] it was -0.253. Besides, the composite z-score is 0.448 in test [18], 0.974 in [19] and -0.0922 in test [20]. Besides, the z-score was 0.903 (inactive) in [8]; -0.69 (inactive) in test [12]; -0.0785 (inactive) in [13]; -0.647 (inactive) in test [14]; -0.159 (inactive) in test [16].

As to `C=CCOCC1CN2[C@@H](CC[C@@H](C)[C@@H]2c2ccc(Br)cc2)C(=O)O1` (stereo not given in full), the composite z-score in [1] is -0.155; in test [2] it was 0.0527; in [3], -0.16; in test [4] it was -0.204; in test [5], -0.619; in test [6], -0.391. Further, the composite z-score was -0.479 in [7]; -0.546 in test [9]; -0.0994 in test [10]; -0.149 in [11]; -0.581 in test [15]; -0.296 in test [17]. The composite z-score in test [18] is 0.167; in test [19] it was -0.405; in test [20], -0.0953. In addition, the z-score in [8] was -0.0613 (inactive); in test [12], -0.349 (inactive); in test [13] it was -0.592 (inactive); in [14], 0.338 (inactive); in test [16], 0.415 (inactive).

Consider `CCC1=NOC(CCC2CC(OC(=O)NCc3cccc4c3OCO4)CC3(CCCC(COC(=O)NCCc4ccc(Cl)cc4)O3)O2)C1` (stereo not given), for which the composite z-score in test [1] was -0.281; in [2], 0.0253; in test [3], 0.0388; in test [4], 0.88; in test [5], 0.0241; in test [6] it was 1.44. The composite z-score in test [7] was 1.12; in test [9], -0.0353; in test [10], -0.0994; in [11], 0.616; in test [15], 1.59; in [17] it was -0.186. Further, the composite z-score is 0.379 in test [18], -0.165 in [19] and -0.125 in [20]. In addition, the z-score in [8] is 1.24 (inactive); in test [12], -0.57 (inactive); in test [13], 0.232 (inactive); in test [14] it was 0.407 (inactive); in test [16], 0.812 (inactive).

Consider `CCOC(=O)[C@H](CC(C)C)NC(=O)CCC1CC(OC(=O)NCc2ccc3c(c2)OCO3)CC2(CCCC(COC(=O)NCc3ccccc3)O2)O1` (stereo not given in full), for which the composite z-score in [1] was -0.542; in [2] it was 0.01; in [3], -0.0667; in [4], 0.536; in [5], 0.375; in [6], 0.929. Also, the composite z-score in test [7] is 1.12; in test [9], 0.986; in [10], -0.0994; in [11], 0.974; in test [15], 1.83; in [17], -0.124. Besides, the composite z-score was 0.684 in test [18], 0.845 in test [19] and -0.0978 in [20]. The z-score in test [8] is 1.61 (inactive); in test [12] it was 0.177 (inactive); in test [13], 1.12 (inactive); in test [14] it was 0.0835 (inactive); in [16] it was 0.314 (inactive).

As for `CCc1cc2c(nc1CC)CCN(CCC(C)=NOC(C)CN1CCCCc3nc(C)c(C)cc31)C2` (stereo not given), the composite z-score is -0.154 in test [1]; 1.24 in [2]; -0.073 in test [3]; 0.541 in [4]; 1.11 in test [5]; 0.946 in [6]. Further, the composite z-score in test [7] is 1.07; in [9], 0.544; in [10], -0.174; in [11] it was 1.49; in [15], 2.42; in [17], 0.0809. Besides, the composite z-score was determined as 0.932 in test [18], 1.08 in test [19] and 0.142 in test [20]. Also, the z-score in [8] was 0.795 (inactive); in [12], -0.379 (inactive); in test [13], -16.2 (active); in test [14], -0.755 (inactive); in test [16], 0.546 (inactive).

On to `C=CC[C@@H]1C=C[C@H](ON=C[C@@H](NS(=O)(=O)c2ccc(C)cc2)[C@H](C)C=CCC(=O)OC)[C@@H](CO)O1`, for which the composite z-score is -0.172 in [1]; 0.571 in test [2]; -0.134 in test [3]; 0.2 in test [4]; -0.0681 in test [5]; -0.209 in test [6]. Further, the composite z-score in test [7] is 0.476; in test [9] it was -0.0961; in [10] it was 0.289; in test [11], -0.248; in [15], 0.324; in test [17], -0.11. The composite z-score in test [18] was 0.659; in test [19], -0.531; in test [20] it was -0.0715. In addition, the z-score in test [8] was -0.0545 (inactive); in test [12] it was -0.605 (inactive); in test [13] it was 0.757 (inactive); in test [14] it was -0.0333 (inactive); in test [16], 0.354 (inactive).

Turning to `Cc1cc(C)c(-c2cc([C@H](C)ON=C[C@@H](C)[C@H](OCc3ccccc3)C(C)C)on2)c(C)c1`, the composite z-score is -0.355 in test [1]; 0.298 in test [2]; -0.0901 in test [3]; 0.0823 in [4]; -0.637 in test [5]; -0.529 in test [6]. For the same molecule, the composite z-score in test [7] is -1.22; in test [9] it was -0.342; in test [10], 0.0505; in test [11], -0.903; in [15], -0.91; in test [17], 0.0469. The composite z-score was 0.481 in [18], 0.0065 in test [19] and -0.067 in [20]. For the same molecule, the z-score in test [8] is 0.239 (inactive); in test [12], 0.0494 (inactive); in test [13], 0.217 (inactive); in test [14], 0.817 (inactive); in [16], -0.461 (inactive).

The values above are taken from PubChem BioAssay.
